Where “and” joins values, the source holds several entries; their conditions need not be identical. Identical values can stand only once. Results filed as inconclusive are left out. Some compounds were tested as several samples or in several runs, with calls that do not always agree. Calls of active or inactive are those of the source. How the source made its calls, unless noted: active means hit-call score of the fitted dose curve at least 0.9, where 1 is the maximum; inactive means score below 0.9.
Tests used:
[1] = read-out: Monokine induced gamma interferon (MIG), CXCL9 (gene 4283); assay: BSK_3C_MIG: BioMAP Diversity Plus: 3C Assay for Monokine induced gamma interferon (MIG) Biomarker Activity (AID 2283021); conditions: primary human endothelial cells (HUVEC); actives raise or lower the signal;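 on AC50: MIG protein level measured by immunoassay in the treated endothelial cultures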
Method in brief: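 After 24 h of treatment, human umbilical vein endothelial cultures (3C system) had their MIG biomarker level determined by ELISA, with DMSO serving as negative control.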

[2] = BSK_3C_SRB: Viability Assessment in the BioMAP Diversity Plus: 3C Assay (AID 2283023); conditions: primary human endothelial cells (HUVEC);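 further: fitted both ways against DMSO so a hit may be signal rise or drop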
Method in brief: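 Human umbilical vein endothelial cells in the 3C system, treated 24 h. Total protein measured by 0.1% sulforhodamine B staining after 10% TCA fixation, read at 560 nm; bidirectional fit versus DMSO.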

[3] = read-out: Matrix Metallopeptidase 1 (MMP1), MMP1 (gene 4312); assay: BSK_BE3C_MMP1: BioMAP Diversity Plus: BE3C Assay for Matrix Metallopeptidase 1 (MMP1) Biomarker Activity (AID 2283024); conditions: primary human bronchial epithelial cells; actives raise or lower the signal
Method in brief: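 Dose cells, wait 24 h, run MMP1 ELISA; cells are human bronchial epithelial primaries. Both increases and decreases relative to DMSO counted.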

[4] = BSK_3C_Vis: BioMAP Diversity Plus: 3C Assay for Morphology Visualization (AID 2283025); conditions: primary human endothelial cells (HUVEC);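 further: fitted both ways so gain or loss versus DMSO counts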;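 on AC50: light microscopy image of cell morphology used as background control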
Method in brief: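 Endothelial cells from human umbilical vein were treated with test chemicals for 24 h and inspected by light microscopy for changes in cell conformation.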

[5] = read-out: Pselectin, SELP (gene 6403); assay: BSK_4H_Pselectin: BioMAP Diversity Plus: 4H Assay for Pselectin Biomarker Activity (AID 2283026); conditions: primary human endothelial cells (HUVEC); actives raise or lower the signal
Method in brief: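 Human vascular endothelium from umbilical vein; P-selectin measured by ELISA at 24 h post-dose, with cytotoxicity checked by sulforhodamine B total-protein staining in parallel cultures (0.1% SRB after 10% TCA fixation, read at 560 nm).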

[6] = BSK_4H_SRB: Viability Assessment in the BioMAP Diversity Plus: 4H Assay (AID 2283027); conditions: primary human endothelial cells (HUVEC);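 further: cells exposed to compound for 24 h before staining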;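 on AC50: curves fitted both ways versus DMSO so AC50 may be loss or gain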
Method in brief: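 Human umbilical vein endothelial cells were dosed with chemical and, after 24 h, fixed with 10% TCA, stained with 0.1% sulforhodamine B, and read at 560 nm to give total protein as a cytotoxicity measure. Bidirectional fitting relative to DMSO control.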

[7] = BSK_BE3C_SRB: Viability Assessment in the BioMAP Diversity Plus: BE3C Assay (AID 2283028); conditions: primary human bronchial epithelial cells;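 on AC50: fitted both ways so AC50 may mark signal gain or loss versus DMSO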
Method in brief: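 Human bronchial epithelial primary cells in confluent culture, 24 h after chemical dosing; total protein by 0.1% SRB staining after 10% TCA fixation, read at 560 nm. Bidirectional fitting versus DMSO baseline.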

[8] = read-out: Urokinase-type plasminogen activator receptor (uPAR), PLAUR (gene 5329); assay: BSK_4H_uPAR: BioMAP Diversity Plus: 4H Assay for Urokinase-type plasminogen activator receptor (uPAR) Biomarker Activity (AID 2283030); conditions: primary human endothelial cells (HUVEC); actives raise or lower the signal
Method in brief: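 Human umbilical vein endothelial cells in the 4H system, 24 h after chemical dosing. Cell-surface uPAR measured by ELISA, fitted in both directions versus DMSO; cytotoxicity checked by SRB total protein in parallel cultures.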

[9] = read-out: Vascular endothelial growth factor receptor 2 (Homo sapiens) (UniProt P35968); assay: BSK_4H_VEGFRII: BioMAP Diversity Plus: 4H Assay for Vascular endothelial growth factor receptor 2 (VEGFR2) Biomarker Activity (AID 2283031); conditions: primary human endothelial cells (HUVEC); actives raise or lower the signal;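 on AC50: cell-surface VEGFR2 protein level quantified by ELISA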
Method in brief: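 Primary human umbilical vein endothelial cells (4H system), 24 h exposure; cell-surface VEGFR2 measured by ELISA. Bidirectional fitting versus DMSO; cytotoxicity checked in parallel by SRB total-protein staining.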

[10] = read-out: Human Leukocyte Antigen - DR isotype (HLADR), HLA-DRA (gene 3122); assay: BSK_BE3C_HLADR: BioMAP Diversity Plus: BE3C Assay for Human Leukocyte Antigen - DR isotype (HLADR) Biomarker Activity (AID 2283032); conditions: primary human bronchial epithelial cells; actives raise or lower the signal
Method in brief: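 Signal came from an ELISA for HLA-DR in human bronchial epithelial primary cells harvested 24 h after treatment; gain- and loss-of-signal fitting used DMSO controls as reference.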

[11] = read-out: Vascular cell adhesion molecule 1 (VCAM1), VCAM1 (gene 7412); assay: BSK_4H_VCAM1: BioMAP Diversity Plus: 4H Assay for Vascular cell adhesion molecule 1 (VCAM1) Biomarker Activity (AID 2283033); conditions: primary human endothelial cells (HUVEC); actives raise or lower the signal
Method in brief: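 Endpoint derived from bidirectional fitting against DMSO controls of VCAM-1 ELISA signal in umbilical vein endothelial cells sampled at 24 h following treatment.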

[12] = read-out: Interferon-gamma inducible Protein 10 (IP10), CXCL10 (gene 3627); assay: BSK_BE3C_IP10: BioMAP Diversity Plus: BE3C Assay for Interferon-gamma inducible Protein 10 (IP10) Biomarker Activity (AID 2283034); conditions: primary human bronchial epithelial cells; actives raise or lower the signal
Method in brief: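 Using primary human bronchial epithelial cultures, the assay captures IP-10 by ELISA one day (24 h) after exposure. Parallel SRB staining of total protein flags overt cytotoxicity. Fits run bidirectionally relative to DMSO.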

[13] = read-out: Monokine induced gamma interferon (MIG), CXCL9 (gene 4283); assay: BSK_BE3C_MIG: BioMAP Diversity Plus: BE3C Assay for Monokine induced gamma interferon (MIG) Biomarker Activity (AID 2283035); conditions: primary human bronchial epithelial cells; actives raise or lower the signal
Method in brief: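 ELISA read-out of MIG in human lung bronchial epithelial primary cultures, 24 h post-dosing. Bidirectional curve fit vs DMSO baseline.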

[14] = read-out: Transforming growth factor beta 1 (TGFb1), TGFB1 (gene 7040); assay: BSK_BE3C_TGFb1: BioMAP Diversity Plus: BE3C Assay for Transforming growth factor beta 1 (TGFb1) Biomarker Activity (AID 2283036;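 further: TGF-b1 protein level measured by ELISA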); conditions: primary human bronchial epithelial cells; actives raise or lower the signal
Method in brief: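 In this human primary bronchial epithelial system, an ELISA quantified TGF-b1 one day after dosing. Endpoint changes in either direction were fitted relative to DMSO.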

[15] = read-out: Plasminogen activator inhibitor-1 (PAI1), SERPINE1 (gene 5054); assay: BSK_BE3C_PAI1: BioMAP Diversity Plus: BE3C Assay for Plasminogen activator inhibitor-1 (PAI1) Biomarker Activity (AID 2283037); conditions: primary human bronchial epithelial cells; actives raise or lower the signal
Method in brief: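 PAI-1 biomarker levels in treated human bronchial epithelial cells are determined by ELISA at 24 h. Both increases and decreases relative to DMSO are fitted.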

[16] = read-out: urokinase plasminogen activator (uPA), PLAU (gene 5328); assay: BSK_BE3C_uPA: BioMAP Diversity Plus: BE3C Assay for urokinase plasminogen activator (uPA) Biomarker Activity (AID 2283038); conditions: primary human bronchial epithelial cells; actives raise or lower the signal
Method in brief: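 Primary human bronchial epithelial cells, uPA measured by ELISA 24 h after dosing. Bidirectional change relative to DMSO; cytotoxicity checked in parallel cultures by sulforhodamine B total-protein staining.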

[17] = read-out: Urokinase-type plasminogen activator receptor (uPAR), PLAUR (gene 5329); assay: BSK_BE3C_uPAR: BioMAP Diversity Plus: BE3C Assay for Urokinase-type plasminogen activator receptor (uPAR) Biomarker Activity (AID 2283039); conditions: primary human bronchial epithelial cells; actives raise or lower the signal
Method in brief: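 A uPAR ELISA serves as the readout, taken 24 h after treating primary human bronchial epithelial cells. Responses in either direction are fitted against DMSO, which defines baseline activity.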

[18] = read-out: Interleukin-6 (IL6), IL6 (gene 3569); assay: BSK_CASM3C_IL6: BioMAP Diversity Plus: CASM3C Assay for Interleukin-6 (IL6) Biomarker Activity for (AID 2283040); conditions: primary human coronary artery smooth muscle cells; actives raise or lower the signal
[19] = read-out: Thrombomodulin, THBD (gene 7056); assay: BSK_3C_Thrombomodulin: BioMAP Diversity Plus: 3C Assay for Thrombomodulin Biomarker Activity (AID 2283029); conditions: primary human endothelial cells (HUVEC); actives raise or lower the signal
Method in brief: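 Thrombomodulin ELISA, human primary HUVEC, 24 h post-dose; data fitted in both directions relative to DMSO.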

[20] = biological target: human Vitamin D Receptor (VDR), VDR (gene 7421) (UniProt P11473); assay: ATG_VDR_TRANS: Attagene TRANS-FACTORIAL HepG2 Assay for human Vitamin D Receptor (VDR) (AID 2283022; active means hit-call score of the fitted dose curve at least 0.9, where 1 is the maximum)
Method in brief: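 HepG2 cells were transiently transfected with GAL4-UAS reporter units and a chimeric VDR-Gal4 construct, then dosed for 24 hours. Reporter mRNA was quantified by RT-PCR, fluorescent labeling, HpaI digestion and capillary electrophoresis; gain of signal analysed vs DMSO.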

Measured: AC50

human Vitamin D Receptor (VDR), VDR (gene 7421), sequence (P11473 whole entry, looked up, the tested form may be a part): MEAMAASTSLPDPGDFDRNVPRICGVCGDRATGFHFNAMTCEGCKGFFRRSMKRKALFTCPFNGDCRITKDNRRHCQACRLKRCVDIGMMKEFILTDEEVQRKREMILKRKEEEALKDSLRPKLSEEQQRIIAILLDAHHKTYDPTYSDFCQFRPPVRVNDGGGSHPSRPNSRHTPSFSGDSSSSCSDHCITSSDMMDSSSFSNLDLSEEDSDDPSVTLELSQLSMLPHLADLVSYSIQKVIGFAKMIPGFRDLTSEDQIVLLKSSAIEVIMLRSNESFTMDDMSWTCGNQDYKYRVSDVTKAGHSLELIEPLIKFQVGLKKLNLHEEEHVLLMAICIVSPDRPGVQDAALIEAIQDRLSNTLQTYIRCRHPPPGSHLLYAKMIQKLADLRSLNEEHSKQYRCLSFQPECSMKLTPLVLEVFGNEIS

COCC(C)O (configuration not stated)
not listed: [19] | [20]
inactive: all other assays above

ClC1=C(Cl)C(Cl)(Cl)C(Cl)=C1Cl
active: [1] 10.5 µM | [2] 5.75 µM | [3] 10.7 µM | [4] 7.95 µM | [5] 5.42 µM | [6] 6.82 µM | [7] 6.99 µM | [19] 10.3 µM | [10] 6.39 µM | [11] 6.5 µM | [12] 6.61 µM | [13] 10.1 µM | [15] 5.25 µM | [16] 7.28 µM | [17] 8.37 µM | [18] 5.48 µM
inactive: [9]

OCCC(F)(F)C(F)(F)C(F)(F)C(F)(F)C(F)(F)C(F)(F)C(F)(F)C(F)(F)F
active: [1] 48.6 µM | [2] 29.1 µM and 19 µM | [3] 48 µM | [5] 14.5 µM and 13.5 µM | [6] 18.2 µM and 15.6 µM | [7] 22.8 µM and 20 µM | [9] 47.9 µM and 20.6 µM | [10] 18.3 µM and 24.1 µM | [11] 41.3 µM and 22.7 µM | [13] 33.5 µM and 28.7 µM | [15] 16.7 µM and 24.8 µM | [16] 27.9 µM and 27.7 µM | [17] 20.9 µM and 22.9 µM
inactive: [1] | [2] | [3] | [4] | [5] | [6] | [7] | [9] | [10] | [11] | [13] | [14] | [15] | [16] | [17] | [18]

CC(C)CCCCCCOC(=O)CCCCC(=O)OCCCCCCC(C)C
not listed: [8] | [12] | [20]
inactive: all other assays above

CCC(=C(c1ccc(O)cc1)c1ccc(OCCN(C)C)cc1)c1ccccc1
inactive: [20] | [9]
active: [1] 11.1 µM | [20] 11.6 µM | [2] 9.01 µM | [3] 12.2 µM | [4] 6.97 µM | [5] 6.16 µM | [6] 8.19 µM | [7] 9.32 µM | [10] 8.64 µM | [11] 10.3 µM | [13] 9.95 µM | [15] 12 µM | [16] 9.93 µM | [17] 9.55 µM | [18] 24.6 µM

C[C@@H]1C[C@H]2[C@@H]3CCC4=CC(=O)C=C[C@]4(C)[C@@]3(F)[C@@H](O)C[C@]2(C)[C@@]1(O)C(=O)COP(=O)(O)O
inactive: [1] | [20] | [2] | [3] | [4] | [5] | [6] | [7] | [19] | [9] | [10] | [11] | [13] | [15] | [16] | [17]
active: [3] 0.1 µM | [15] 0.763 µM | [18] 158 nM and 1.34 µM and 690 nM

From PubChem BioAssay (EPA / NIEHS)
